{"source": "PubChem BioAssay AID1987", "about": "(The Scripps Research Institute Molecular Screening Center, 2009)", "note": "Screen size: about 320,000 compounds; about 560 (0.17%) were called active. The full list was thinned out, with actives kept by preference. Unmarked numbers belong to inactive results.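 The calls were made as follows: active = inhibition above the campaign's mean inhibition across all tested compounds plus 3 SD (cut at about 9.5% in these data); inactive = the rest.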"}
{"target": "Serine/threonine-protein phosphatase 5 (Homo sapiens) (UniProt P53041)", "sequence (P53041 whole entry, looked up)": "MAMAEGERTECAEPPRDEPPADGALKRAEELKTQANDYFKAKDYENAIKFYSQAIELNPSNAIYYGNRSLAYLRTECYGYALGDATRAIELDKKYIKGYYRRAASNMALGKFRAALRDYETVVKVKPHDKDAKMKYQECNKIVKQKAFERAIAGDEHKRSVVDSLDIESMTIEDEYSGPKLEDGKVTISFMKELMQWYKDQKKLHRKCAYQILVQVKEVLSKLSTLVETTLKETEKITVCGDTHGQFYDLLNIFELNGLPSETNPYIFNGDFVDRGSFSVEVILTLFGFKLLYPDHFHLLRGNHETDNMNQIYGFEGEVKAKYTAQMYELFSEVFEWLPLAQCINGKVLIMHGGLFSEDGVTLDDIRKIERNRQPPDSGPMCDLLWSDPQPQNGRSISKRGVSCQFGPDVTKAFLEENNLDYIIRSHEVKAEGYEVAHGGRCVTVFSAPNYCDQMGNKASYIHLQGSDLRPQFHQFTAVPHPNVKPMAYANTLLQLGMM", "experiment": "PP5 phosphatase inhibitors, primary screen, biochemical, fluorescence (AID 1987);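 also: 0% = DMSO only and 100% = 100 µM cantharidin control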", "settings": "purified PP5c, OMFP substrate fluorescence; at 6.7 µM; hits give high values"}
{"compound": "O=C(Nc1ccccc1F)C1C2C=CC3(O2)C1C(=O)N(c1cccnc1)C3C(=O)NC1CCCCC1", "note": "(configuration not stated)", "inhibition": "2.73%"}
{"compound": "N#Cc1c(N2CCCCC2)nc(N)c2c(N)nc(SCC(=O)O)cc12", "inhibition": "12.7% (active)"}
{"compound": "C=CCOc1ccc(/C=C/C(=O)OCC(=O)NCC2CCCO2)cc1", "note": "(configuration not stated)", "inhibition": "-0.48%"}
{"compound": "Cc1sc(NC(=O)C2C3CCC(O3)C2C(=O)O)c(C(=O)OC(C)C)c1-c1ccc(Cl)cc1", "note": "(configuration not stated)", "inhibition": "15.1% (active)"}
{"compound": "CCCn1c(C)cc(/C=C(\\C#N)C(=O)OCC(=O)Nc2cc(OC)c(OC)c(OC)c2)c1C", "inhibition": "0.54%"}
{"compound": "COc1cccc(NC(=S)C(C#N)=C2N(C)c3ccccc3N2C)c1", "inhibition": "3.32%"}
{"compound": "Cc1cccc(S(=O)(=O)N2CN(CC3CCCO3)c3nc4ccccc4nc32)c1", "note": "(configuration not stated)", "inhibition": "3.91%"}
{"compound": "COCCN(C(=O)COC(=O)Cc1cccc(OC)c1)c1c(N)n(Cc2ccccc2)c(=O)[nH]c1=O", "inhibition": "-0.76%"}
{"compound": "COc1cc(C(F)(F)F)c(C(=O)N(C)c2ccc(Cl)cc2)cn1", "inhibition": "11.3% (active)"}
{"compound": "CCCCCC1CCC(c2nnc(SCC(C)=O)o2)CC1", "note": "(configuration not stated)", "inhibition": "2.41%"}
{"compound": "COc1ccc(C(=O)NCc2ccc(C)cc2)cc1S(=O)(=O)N1CCCC1", "inhibition": "-1.31%"}
{"compound": "c1ccc(C[C@H]2CNCCN2CCC23CC4CC(CC(C4)C2)C3)cc1", "inhibition": "1.23%"}
{"compound": "O=S1(=O)N=C(N(CCO)/N=C/c2ccccc2F)c2ccccc21", "inhibition": "-2.75%"}
{"compound": "CCc1nnc(NC(=O)c2cc(S(=O)(=O)N3CCCCC3)ccc2C)s1", "inhibition": "3.35%"}
{"compound": "CC(C)(C)C(=O)NNC(=O)c1ccc(Oc2cc(Cl)cc(Cl)c2)o1", "inhibition": "-2.8%"}
{"compound": "COc1ccc(-n2nnnc2SCc2nc(N)nc(N3CCOCC3)n2)cc1", "inhibition": "0.58%"}
{"compound": "C=CCc1ccccc1OCC(O)CN1CCN(CCO)CC1", "note": "(configuration not stated)", "inhibition": "0.89%"}
{"compound": "NCCCC[C@@H]1NC(=O)[C@H](CCC(=O)O)NC(=O)c2cc([N+](=O)[O-])cc(I)c2NCC[C@@H](C(N)=O)NC1=O", "inhibition": "4.27%"}
{"compound": "COc1ccc(/C=C2\\SC(=S)N(CCCC(=O)NC3CCCC3)C2=O)cc1OC", "inhibition": "-4.92%"}
{"compound": "CCOC(=O)N1CCN(Cc2oc(CO)cc(=O)c2O)CC1", "inhibition": "3.28%"}
{"compound": "CC(=O)NCc1ccc(S(=O)(=O)NC2CCN(Cc3ccccc3)CC2)cc1", "inhibition": "2.13%"}
{"compound": "O=C(CCn1nnnc1CN1CCOCC1)N1CCC(c2ccccc2Cl)C1", "note": "(configuration not stated)", "inhibition": "0.07%"}
{"compound": "Cc1cc(C(=O)COc2ccc(Br)cc2F)c(C)n1C1CC1", "inhibition": "-1.78%"}
{"compound": "Cc1noc(C)c1C(=O)N(CC(=O)NC1CCCC1)Cc1ccccc1F", "inhibition": "0.94%"}
{"compound": "O=C1[C@H]2[C@@H](c3ccc(F)cc3)N3C(=O)N(c4ccc(C(F)(F)F)cc4)C(=O)[C@@]3(Cc3ccccc3)[C@H]2C(=O)N1C1CCCCC1", "inhibition": "5.23%"}
{"compound": "CC(C)COC(=O)c1ccc(NC(=O)C2C3C=CC(C3)C2C(=O)O)cc1", "note": "(configuration not stated)", "inhibition": "1.86%"}
{"compound": "CCOC(=O)C1=C(CC)OC(N)=C(C#N)C1c1ccc(F)cc1F", "note": "(configuration not stated)", "inhibition": "-1.28%"}
{"compound": "CC1CCCC(C)N1C(=O)COC(=O)COc1ccccc1C#N", "note": "(configuration not stated)", "inhibition": "-0.87%"}
{"compound": "COc1ccc(NC(=O)CNC(=O)Cc2ccccc2)cc1OC", "inhibition": "-2.46%"}
{"compound": "CCN(C(=O)COc1ccc(C(=O)c2ccccc2)cc1)c1ccccc1", "inhibition": "0.04%"}
{"compound": "CCNc1nc(NC(C)C)nc(N2CC(=O)N(CC(=O)OCC)C2=N)n1", "inhibition": "-0.1%"}
{"compound": "N#Cc1c(-c2ccccc2)cc(-c2ccccc2)nc1SCC(=O)O", "inhibition": "-0.23%"}
{"compound": "O=c1[nH]c(-c2ccccc2)c(-c2ccccc2)[nH]1", "inhibition": "0.4%"}
{"compound": "CC(C)(C)n1nc2c(c1NC(=O)c1ccc(S(=O)(=O)N3CCCC3)cc1)CS(=O)C2", "note": "(configuration not stated)", "inhibition": "-2.2%"}
{"compound": "Cc1cccc(NC(=O)c2cccc(C(=O)Nc3cccc(C)c3C)n2)c1C", "inhibition": "-0.92%"}
{"compound": "CCn1ccnc1CNC(=O)CC1C(=O)NCCN1CCCc1ccccc1", "note": "(configuration not stated)", "inhibition": "0.82%"}
{"compound": "FC(F)(F)c1ccc2nnc(-c3c(Cl)cccc3Cl)n2c1", "inhibition": "-1.13%"}
{"compound": "CCC(=C/c1sc2ccc3ccccc3c2[n+]1C)/C=C1\\Sc2ccc3ccccc3c2N1C", "inhibition": "13% (active)"}
{"compound": "CNc1nc(-c2ccccc2)cc(-c2ccccc2)n1", "inhibition": "3.18%"}
{"compound": "CC1(C)O[C@@H]2[C@H](O1)[C@@H](COS(=O)(=O)O)O[C@H]2n1cnc2c(=O)[nH]cnc21", "inhibition": "0.9%"}
{"compound": "Cn1c(=O)c2sccc2n(Cc2ccc(Br)cc2)c1=O", "inhibition": "3.16%"}
{"compound": "CCNC(=O)c1sccc1-n1cccc1", "inhibition": "0.46%"}
{"compound": "O=C(O)c1n[nH]nc1-c1ccccc1", "inhibition": "50.7% (active)"}
{"compound": "Cc1nnc(SCc2cc(=O)[nH]c(N3CCN(Cc4ccccc4)CC3)n2)s1", "inhibition": "1.51%"}
{"compound": "N#CCc1c(C#N)c(N)nc(N2CCCC2)c1C#N", "inhibition": "2.12%"}
{"compound": "COc1ccc(CNC(=O)C2(CC3CC(c4ccccc4)=NO3)CCN(C(=O)c3cccc(O)c3)CC2)cc1", "note": "(configuration not stated)", "inhibition": "0.71%"}
{"compound": "O=C(NCCCN1CCOCC1)c1ccc2c(c1)N(Cc1cccc(F)c1)C(=O)c1ccccc1S2", "inhibition": "-0.03%"}
{"compound": "CN(c1ccccc1)S(=O)(=O)c1ccc(NC(=O)COc2ccccc2)cc1", "inhibition": "10.2% (active)"}
{"compound": "COc1ccc(CNc2c(CO)cnc3c2cnn3C)cc1", "inhibition": "0.82%"}
{"compound": "C[C@H]1[C@H]2c3nc4ccccc4n3C[C@H]1ON2C1CCCCC1", "inhibition": "-1.65%"}
{"compound": "CCCN(CCC)S(=O)(=O)c1ccc(C(=O)N2CC3CCC(CC3)C2)cc1", "inhibition": "2.42%"}
{"compound": "Oc1c(C(c2ccccn2)N2CCOCC2)ccc2cccnc12", "note": "(configuration not stated)", "inhibition": "11.2% (active)"}
{"compound": "Nc1ccc(C(=O)Nc2ccccc2N)cc1", "inhibition": "-0.77%"}
{"compound": "O=[N+]([O-])c1cc([N+](=O)[O-])c2cccnc2c1O", "inhibition": "2%"}
{"compound": "Cc1nc(NC(CC(C)C)C(=O)O)c2nc(C)oc2n1", "note": "(configuration not stated)", "inhibition": "11.7% (active)"}
{"compound": "Nc1nc(SCC(=O)NN(c2ccccc2)c2ccccc2)n[nH]1", "inhibition": "-0.37%"}
{"compound": "Nc1nc(Sc2ncccc2[N+](=O)[O-])n[nH]1", "inhibition": "1.94%"}
